# Assay outcomes (PubChem BioAssay)
# Hits are enriched below; roughly 2.9% of the tested compounds scored in any of these assays.
# pPAFAH FP inh: pPAFAH enzyme inhibitors, primary screen, biochemical, fluorescence polarization, human; inhibition, % at 3.39 µM; Platelet-activating factor acetylhydrolase (Homo sapiens), Q13093; recombinant pPAFAH, FP-rhodamine probe fluorescence polarization; AID 463082, 2010; 330,000 tested, 1.5% active;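 active = inhibition above the mean inhibition across the screen plus 3 SD, cut at about 25% in these data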;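 also: inhibitors block binding of the rhodamine activity-based probe so polarization drops; 0% = enzyme with DMSO and 100% = wells lacking pPAFAH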
# PME-1 primary: PME-1 inhibitors via competitive probe labeling, primary screen, biochemical, fluorescence polarization, FP-Rh probe, HTS | Protein phosphatase methylesterase 1 (Homo sapiens), Q9Y570 | recombinant PME-1 | inhibition, % at 5.9 µM | 320,000 tested, 0.53% active | AID 2130, 2009;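 active = inhibition above the campaign mean of all compounds plus 3 SD, cut at about 26% in these data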;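 also: competitive labeling of PME-1 active site by serine hydrolase directed probe; 0% = PME-1 with DMSO and 100% = wells lacking PME-1 enzyme; inhibitors block probe labeling so polarization falls and inhibition rises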
# Target sequence (Q9Y570 whole entry, looked up): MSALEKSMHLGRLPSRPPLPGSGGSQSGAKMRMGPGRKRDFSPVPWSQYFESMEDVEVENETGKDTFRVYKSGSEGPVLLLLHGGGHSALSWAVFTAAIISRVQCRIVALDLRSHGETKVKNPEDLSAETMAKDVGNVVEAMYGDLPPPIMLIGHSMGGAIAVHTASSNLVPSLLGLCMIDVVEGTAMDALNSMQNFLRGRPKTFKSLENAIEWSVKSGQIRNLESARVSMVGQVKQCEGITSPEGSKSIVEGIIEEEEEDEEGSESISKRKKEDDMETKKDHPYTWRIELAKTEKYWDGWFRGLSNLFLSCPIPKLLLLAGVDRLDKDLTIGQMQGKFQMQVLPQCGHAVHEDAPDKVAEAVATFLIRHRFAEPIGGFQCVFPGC
# PAFAH1B3 inh: PAFAH1B3 enzyme inhibitors, primary screen, biochemical, fluorescence polarization, human; Platelet-activating factor acetylhydrolase IB subunit alpha1 (Homo sapiens), Q15102; recombinant PAFAH1B3, FP-rhodamine probe; inhibition, % at 3.39 µM; 340,000 tested, 0.28% active; AID 492972, 2010;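 active = inhibition above the screen-wide average of all tested compounds plus 3 SD, cut at about 25% in these data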;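 also: 0% = enzyme with DMSO only and 100% = wells lacking PAFAH1B3 protein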
# PAFAH1B2 inh: PAFAH1B2 enzyme inhibitors, primary screen, biochemical, fluorescence polarization, human. Platelet-activating factor acetylhydrolase IB subunit alpha2 (Homo sapiens), P68402. recombinant PAFAH1B2, FP-rhodamine activity probe. inhibition, % at 3.39 µM. 340,000 tested, 1.2% active;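 active = inhibition above the mean of all tested compounds plus 3 SD, cut at about 24% in these data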;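 also: 0% = enzyme with DMSO and 100% = wells lacking PAFAH1B2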
# Fam108B counter: mouse Fam108B serine hydrolase inhibitors, primary screen, counter-screen for RBBP9 inhibitor project, biochemical, fluorescence polarization | recombinant Fam108B, FP-Rh probe fluorescence polarization | inhibition, % at 9.51 µM | AID 1947, 2009 | 300,000 tested, 0.33% active;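 active = inhibition above the screen mean inhibition plus 3 SD, computed separately per campaign, cut at about 18% in these data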;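 also: inhibitors lower polarization as less probe binds the enzyme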
# PAFAH2 FP inh: PAFAH2 enzyme inhibitors, primary screen, biochemical, fluorescence polarization, human; recombinant PAFAH2, FP-rhodamine activity probe; inhibition, % at 3.39 µM; Platelet-activating factor acetylhydrolase 2, cytoplasmic (Homo sapiens), Q99487; 340,000 tested, 0.99% active; AID 492956, 2010;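 active = inhibition above the mean over all tested compounds plus 3 SD, cut at about 30% in these data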;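 also: inhibitors block probe labeling of enzyme so polarization drops; 0% = enzyme with DMSO and 100% = wells lacking PAFAH2 protein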
# Fam108b inh conf: mouse Fam108b serine hydrolase inhibitors, confirmation, counter-screen for RBBP9 inhibitor project, biochemical, fluorescence polarization, triplicate | shares compounds with Fam108B counter | recombinant Fam108b, FP-Rh probe fluorescence polarization | inhibition, % at 9.51 µM | 930 tested, 44% active | AID 1978, 2009;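 active = inhibition above a limit from the primary screen, the mean over all compounds plus 3 SD, cut at about 19% in these data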;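 also: 0% = median of active Fam108b wells and 100% = catalytically dead S170A mutant; inhibitors free the probe so polarization falls as inhibition rises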
# Fam108b inh: inhibition of mouse Fam108b by HTS hits, late-stage follow-up, biochemical, gel-based ABPP, soluble recombinant form; shares compounds with Fam108B counter; fluorophosphonate probe; inhibition, % at 20 µM; 260 tested, 44% active; AID 588649, 2011; in the data active = inhibition above about 40%
# pPAFAH FP conf: pPAFAH (PLA2G7) enzyme inhibitors, confirmation, biochemical, fluorescence polarization, human. shares compounds with pPAFAH FP inh. recombinant pPAFAH, FP-Rh probe fluorescence polarization. inhibition, % at 3.39 µM. 2,300 tested, 72% active;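 active = mean inhibition of the triplicate above the hit cutoff set for the earlier primary screen, cut at about 25% in these data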;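 also: 0% = enzyme with DMSO and 100% = wells lacking pPAFAH enzyme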
# * marks the source's active call; other numbers are inactive results; x = no result given; + = active, no number.
SMILES,pPAFAH FP inh,PME-1 primary,PAFAH1B3 inh,PAFAH1B2 inh,Fam108B counter,PAFAH2 FP inh,Fam108b inh conf,others
COc1cc2nc(-c3ccccc3C)oc(=O)c2cc1OC,0.6,0.0,10.0,0.9,0.2,5.8,x,
O=C(O)C1Nc2ccc(Br)cc2C2C=CCC12 (stereo unspecified),70.4*,-13.5,39.6*,46.6*,54.6*,79.0*,34.6*,Fam108b inh=40.0*;pPAFAH FP conf=61.0*
CCOc1ccc(S(=O)(=O)N2CCN(CC)CC2)cc1NC(=O)c1ccccc1F,5.8,-5.6,7.3,12.2,2.2,16.4,x,
COc1ccc(Nc2nnc(SC(C(=O)Nc3ccc(OC)c(Cl)c3)c3ccccc3)s2)cc1 (stereo unspecified),34.5*,51.5*,-17.1,4.2,37.8*,12.9,24.8*,pPAFAH FP conf=16.7
CCN1C(=O)c2cccc3c(S(=O)(=O)Nc4ccncc4)ccc1c23,4.2,-2.3,2.7,3.8,2.3,6.8,x,
CC(CCc1ccccc1)N1CCN(C)CC1 (stereo unspecified),2.1,5.5,3.8,1.4,4.2,-6.1,x,
O=C(O)C1Nc2c(Cl)cc(Cl)cc2C2C=CCC12 (stereo unspecified),81.1*,-6.4,22.2,36.1*,32.7*,82.3*,23.6*,pPAFAH FP conf=42.8*
Cn1c(=O)cc2c3c(c(N4CCCCC4)ccc31)C(=O)c1ccccc1-2,54.5*,39.9*,x,x,24.5*,x,19.3*,pPAFAH FP conf=28.3*
O=C(Nc1ccccc1Cl)c1cc(S(=O)(=O)N2CCCCC2)ccc1N1CCOCC1,-2.0,-0.1,4.1,5.9,-6.1,-2.3,x,
COc1ccc(-c2csc(NC(=O)c3ccccc3NS(=O)(=O)c3ccc(C)cc3)n2)cc1,39.0*,20.8,6.0,14.6,35.8*,35.8*,11.9,pPAFAH FP conf=49.1*
CCCCCCC[N+](CC)(CC)CCCCc1ccc(Cl)cc1,0.9,-2.6,11.7,0.7,4.0,-2.3,x,
O=C(c1ccco1)[C@@H]1[C@@H]2C(=O)N(c3ccccc3)C(=O)[C@@H]2C2c3ccccc3C=CN21 (stereo partly specified),8.8,3.0,14.7,2.3,6.6,20.4,x,
O=C(O)CCNc1ccc(NCCC(=O)O)c2c1C(=O)c1ccccc1C2=O,61.5*,26.5*,25.0,15.6,35.6*,45.9*,26.0*,pPAFAH FP conf=18.9
CC(C)(C)c1ccc(C(=O)c2cn[nH]c2-c2ccccc2O)cc1,-3.6,-14.9,10.8,13.0,-3.4,-0.2,x,
CCOC(=O)C1CCN(c2cc3c(cc2NC(=O)c2ccccc2Cl)n(C)c(=O)n3C)CC1,11.3,2.1,1.1,3.2,0.9,2.4,x,
CCOC(=O)c1ccc(NC(=S)N2CCSC2c2ccc(Br)cc2)cc1 (stereo unspecified),3.8,-25.9,0.2,11.5,-23.8,-11.8,x,
CC(C)N(C)S(=O)(=O)c1ccc(NC(=O)CSC(=S)N2CCCC2)cc1,-3.2,2.7,10.6,3.1,-0.6,2.2,x,
O=C(O)c1ccc2c(c1)[C@@H]1C=CC[C@@H]1[C@H](c1ccccn1)N2,64.4*,-34.5,61.0*,32.7*,38.7*,49.2*,+,Fam108b inh=0.0;pPAFAH FP conf=14.6
Cn1c(CN2CCCC2)nc2cc(NS(=O)(=O)c3ccc(Cl)cc3)ccc21,8.5,0.3,2.1,15.7,-0.4,-11.1,x,
O=C(O)c1ccc2c(c1)C(=O)/C(=C\c1ccco1)C2=O,53.8*,-32.6,35.0*,11.6,18.4*,17.3,13.1,pPAFAH FP conf=18.2
O=C(CSc1nnc(COc2ccc(Cl)cc2)o1)Nc1ccc(N2CCOCC2)cc1,x,x,-2.5,0.8,x,-0.9,x,
COC(=O)[C@H](Cc1ccccc1)NC(=O)C1CCN(C(=O)[C@H](C)NS(=O)(=O)c2ccc(C)cc2)CC1,4.5,0.1,1.1,0.2,-2.7,-1.0,x,
CCCCN1CC(O)=C(c2nc(-c3ccc(Cl)cc3)cs2)C1=N,10.3,-1.9,8.7,4.7,2.9,14.0,x,
